Assay results reported in PubChem BioAssay (NCI).
The panel holds about 83,000 compounds, 20% with a hit somewhere; the sample as a whole holds those more often.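 Testing used 96-well plates and a 48-hour single-concentration exposure. Example: -40 means 40% of the starting cells died.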 Values without a mark were called inactive. Activity calls are given as the source filed them. The calls were made as follows: active = growth percent below 10; inactive = the rest.

Tested on: PC-3 prostate
Experiment: NCI-60 one-dose screen, 48 h (100 = growth as untreated, 0 = no growth, -100 = all killed)
Conditions: 10 µM

Row | Structure (SMILES) | growth
1 | CSc1cc(SC)ncn1 | 91%
2 | CCOC(=O)CNC(=O)CCCCSc1ncnc2nc[nH]c12 | 91%
3 | COc1ccc(OC)c(/C=C/c2nc(SCc3ccccc3)n(-c3ccc(Cl)cc3)n2)c1 | 35.6%
4 | c1ccc(C(NC2CC3CCC2C3)c2ccccc2)cc1 (stereo not drawn) | 97.2%
5 | CN1CCC2(CC1)NC(=O)c1c(c3ccc(Cl)c(Cl)c3n1C)C2C#N (stereo not drawn) | 67.1%
6 | O=[N+]([O-])c1cccc(N=Cc2ccc3c(c2)OCO3)c1 | 106%
7 | Nc1cc2c(cc1Cl)-c1ccc([N+](=O)[O-])cc1/C2=N\O | 52%
8 | COc1ccc(OC)c2c1C(=O)CC2C (stereo not drawn) | 97.5%
9 | N#CSCC1CC(O)(c2ccccc2)CC(c2ccc(Cl)cc2)O1 (stereo not drawn) | 29.4%
10 | CCOC(=O)C1CCc2c(ccc3ccccc23)N1CCC#N (stereo not drawn) | 84.9%
11 | Fc1ccc(-c2nnc(-c3c(-c4ccc(F)cc4)nc4ccccn34)o2)cc1 | 84.6%
12 | O=C1/C(=C/c2ccc(Cl)cc2)SC(=Nc2ccc(Cl)cc2)N1Cc1nc2ccccc2[nH]1 | 41.6%
13 | CO/N=C(/C(=O)NC1C(=O)N2C(C(=O)O)=C(COC(N)=O)CSC12)c1ccco1 (stereo not drawn) | 101%
14 | COc1ccc(C2CC(c3ccc(N(C)C)cc3)=NN2c2ccc(S(N)(=O)=O)cc2)cc1 (stereo not drawn) | 18.9%
15 | CN(C)CCNC(=O)c1cccn2c(=O)c3cc4ccccc4cc3nc12 | -16.6% (active)
16 | Oc1[nH]c2ccc(Cl)cc2c1/C=c1/ccc2c(c1)N=C(c1cccs1)N=2 | 62.5%
17 | Nc1ccc2c(c1)Cc1cc(N)c(Br)cc1-2 | 96.9%
18 | Cc1ccc(Nc2nnc(-c3cc(-c4ccncc4)n(-c4ccccc4)n3)s2)cc1 | 56.1%
19 | O=C(N/N=C\c1cc(Cl)ccc1[N+](=O)[O-])c1ccco1 | 100%
20 | COc1ccc2c(c1)sc1nc(-c3ccccc3)c(-c3ccsc3)n12 | 16.6%

Row | Structure (SMILES) | growth
21 | O=C(N/N=C/c1ccccc1O)C(O)(c1ccccc1)c1ccccc1 | 55.5%
22 | CCCCCCCCCCCCC1C/C=C\CCCC(=O)O1 (stereo not drawn) | 112%
23 | O=C(Nc1cccc(Br)c1)c1cc(=O)[nH]c2ccccc12 | 79.2%
24 | CC(C)=CCc1ccc(O)c(=O)cc1C(C)C | 43.7%
25 | Cc1occc1-c1nnc(SCC(=O)c2ccc(NC(=O)CC(C)C)cc2)o1 | 100%
26 | CC(C)=NNc1ncnc2c1ncn2C1OC(CO)C(O)C1O (stereo not drawn) | 17.7%
27 | CCCCCCCCCCCCCC[n+]1ccc(C(N)=O)cc1 | -23.3% (active)
28 | COc1ccc(Cl)cc1C(=O)Nc1nc2ccc(Cl)cc2s1 | 84.4%
29 | O=C(CSSCC(=O)c1ccc(Cl)cc1)c1ccc(Cl)cc1 | 61.1%
30 | O=[P@@]1(c2ccccc2)O[C@H](COCc2ccccc2)[C@@H](OCc2ccccc2)[C@H](OCc2ccccc2)[C@H]1O | 78.7%
31 | Nc1ncn([C@@H]2O[C@H](CO)[C@@H](O)[C@H]2O)c(=O)n1 | 31%
32 | CCCCOC(=O)Oc1ccc(C(=O)Oc2ccc(OCC)cc2)cc1 | 93.2%
33 | O=C1c2ccc3c4c(ccc(c24)C(=O)N1CCNCc1ccccc1)C(=O)N(CCNCc1ccccc1)C3=O | 28.3%
34 | CCn1cc(C(=O)O)c(=O)c2cnc(N3CCCC3)nc21 | 102%
35 | Cc1ccc(-c2nc(/C=C3/C(=O)N(C)c4ccc(F)cc43)c3ccccn23)cc1 | 113%
36 | COc1ccc(OC)c(/C=C/c2nc(SC)n(-c3ccc(Cl)cc3)n2)c1 | 38.9%
37 | COc1cccc(-c2cc(-c3cccc(NS(C)(=O)=O)c3)nc(N)c2C#N)c1O | 16.6%
38 | CC1CN(Cc2ccccc2)C(=O)NC1=O (stereo not drawn) | 92.7%
39 | Cc1cn(C2CCCCO2)c(=O)nc1NO (stereo not drawn) | 104%

Tested on: SK-MEL-5 melanoma
Experiment: as above
Conditions: 10 µM

Row | Structure (SMILES) | growth
40 | CSc1cc(SC)ncn1 | 104%
41 | CCOC(=O)CNC(=O)CCCCSc1ncnc2nc[nH]c12 | 93.4%
42 | COc1ccc(OC)c(/C=C/c2nc(SCc3ccccc3)n(-c3ccc(Cl)cc3)n2)c1 | 45.2%
43 | c1ccc(C(NC2CC3CCC2C3)c2ccccc2)cc1 (stereo not drawn) | 99.7%
44 | CN1CCC2(CC1)NC(=O)c1c(c3ccc(Cl)c(Cl)c3n1C)C2C#N (stereo not drawn) | 37.8%
45 | O=[N+]([O-])c1cccc(N=Cc2ccc3c(c2)OCO3)c1 | 111%
46 | Nc1cc2c(cc1Cl)-c1ccc([N+](=O)[O-])cc1/C2=N\O | 82.5%
47 | COc1ccc(OC)c2c1C(=O)CC2C (stereo not drawn) | 94.4%
48 | N#CSCC1CC(O)(c2ccccc2)CC(c2ccc(Cl)cc2)O1 (stereo not drawn) | 68.3%
49 | CCOC(=O)C1CCc2c(ccc3ccccc23)N1CCC#N (stereo not drawn) | 89.2%
50 | Fc1ccc(-c2nnc(-c3c(-c4ccc(F)cc4)nc4ccccn34)o2)cc1 | 80.4%
51 | O=C1/C(=C/c2ccc(Cl)cc2)SC(=Nc2ccc(Cl)cc2)N1Cc1nc2ccccc2[nH]1 | 81.3%
52 | CO/N=C(/C(=O)NC1C(=O)N2C(C(=O)O)=C(COC(N)=O)CSC12)c1ccco1 (stereo not drawn) | 110%
53 | COc1ccc(C2CC(c3ccc(N(C)C)cc3)=NN2c2ccc(S(N)(=O)=O)cc2)cc1 (stereo not drawn) | 69.4%
54 | CN(C)CCNC(=O)c1cccn2c(=O)c3cc4ccccc4cc3nc12 | -20.3% (active)
55 | Oc1[nH]c2ccc(Cl)cc2c1/C=c1/ccc2c(c1)N=C(c1cccs1)N=2 | 52.8%
56 | Nc1ccc2c(c1)Cc1cc(N)c(Br)cc1-2 | 97.8%
57 | Cc1ccc(Nc2nnc(-c3cc(-c4ccncc4)n(-c4ccccc4)n3)s2)cc1 | 67.7%
58 | O=C(N/N=C\c1cc(Cl)ccc1[N+](=O)[O-])c1ccco1 | 111%
59 | COc1ccc2c(c1)sc1nc(-c3ccccc3)c(-c3ccsc3)n12 | 9.67% (active)

Row | Structure (SMILES) | growth
60 | O=C(N/N=C/c1ccccc1O)C(O)(c1ccccc1)c1ccccc1 | 62.1%
61 | CCCCCCCCCCCCC1C/C=C\CCCC(=O)O1 (stereo not drawn) | 109%
62 | O=C(Nc1cccc(Br)c1)c1cc(=O)[nH]c2ccccc12 | 95.5%
63 | CC(C)=CCc1ccc(O)c(=O)cc1C(C)C | -17.2% (active)
64 | Cc1occc1-c1nnc(SCC(=O)c2ccc(NC(=O)CC(C)C)cc2)o1 | 94.9%
65 | CC(C)=NNc1ncnc2c1ncn2C1OC(CO)C(O)C1O (stereo not drawn) | 20.5%
66 | CCCCCCCCCCCCCC[n+]1ccc(C(N)=O)cc1 | -82.8% (active)
67 | COc1ccc(Cl)cc1C(=O)Nc1nc2ccc(Cl)cc2s1 | 92.8%
68 | O=C(CSSCC(=O)c1ccc(Cl)cc1)c1ccc(Cl)cc1 | 29.7%
69 | O=[P@@]1(c2ccccc2)O[C@H](COCc2ccccc2)[C@@H](OCc2ccccc2)[C@H](OCc2ccccc2)[C@H]1O | 73%
70 | Nc1ncn([C@@H]2O[C@H](CO)[C@@H](O)[C@H]2O)c(=O)n1 | 48.3%
71 | CCCCOC(=O)Oc1ccc(C(=O)Oc2ccc(OCC)cc2)cc1 | 102%
72 | O=C1c2ccc3c4c(ccc(c24)C(=O)N1CCNCc1ccccc1)C(=O)N(CCNCc1ccccc1)C3=O | -97.9% (active)
73 | CCn1cc(C(=O)O)c(=O)c2cnc(N3CCCC3)nc21 | 102%
74 | Cc1ccc(-c2nc(/C=C3/C(=O)N(C)c4ccc(F)cc43)c3ccccn23)cc1 | 95.6%
75 | COc1ccc(OC)c(/C=C/c2nc(SC)n(-c3ccc(Cl)cc3)n2)c1 | 53.4%
76 | COc1cccc(-c2cc(-c3cccc(NS(C)(=O)=O)c3)nc(N)c2C#N)c1O | 11.9%
77 | CC1CN(Cc2ccccc2)C(=O)NC1=O (stereo not drawn) | 106%
78 | Cc1cn(C2CCCCO2)c(=O)nc1NO (stereo not drawn) | 108%
